GPR151 ag = human GPR151 activation; activation, % at 11.2 µM; PathHunter beta-arrestin GPR151 cells, luminescence; Q8TDV0; hit rate 1% among 650,000; AID 1508602; in the data active = activation above about 4.9%;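 note: 0% = median of compound wells and 100% = cells with positive control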
Target sequence (Q8TDV0 whole entry, looked up): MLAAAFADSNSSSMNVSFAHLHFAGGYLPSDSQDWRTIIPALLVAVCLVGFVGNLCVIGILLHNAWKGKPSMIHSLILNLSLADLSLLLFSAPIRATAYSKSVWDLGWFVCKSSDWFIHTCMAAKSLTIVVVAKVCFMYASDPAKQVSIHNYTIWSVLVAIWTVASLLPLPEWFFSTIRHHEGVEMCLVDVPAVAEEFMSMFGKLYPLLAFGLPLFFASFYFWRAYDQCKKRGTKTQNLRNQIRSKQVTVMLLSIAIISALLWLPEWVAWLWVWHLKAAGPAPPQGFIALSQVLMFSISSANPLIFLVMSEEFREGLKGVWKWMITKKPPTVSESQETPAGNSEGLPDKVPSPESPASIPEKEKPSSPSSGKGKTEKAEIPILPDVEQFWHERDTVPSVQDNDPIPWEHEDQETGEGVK
TEAD-YAP block = TEAD-YAP interaction inhibition | HEK-TIYL cells, TEAD-Gal4/YAP UAS-luciferase luminescence | hit rate 1.4% among 640,000 | inhibition, % at 9.12 µM; in the data active = inhibition above about 32%;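 note: 0% = median of test compound wells and 100% = reference inhibitor wells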
MITF inh = blocks human microphthalmia-associated transcription factor; O75030; AlphaScreen MITF homodimerization, bead proximity signal; inhibition, % at 2.6 µM; hit rate 0.91% among 650,000; AID 1259374; in the data active = inhibition above about 50%;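 note: 0% = vehicle wells with protein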
FBW7 act = human FBW7 E3 ligase activation, primary screen; hit rate 0.13% among 650,000; AID 1259310; Q969H0; AlphaScreen FBW7–phospho-cyclin E peptide binding, activator screen; normalized activity (activation), % at 26.1 µM; in the data active = normalized activity above about 1.9%;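 note: purified mutant Fbw7 with reduced substrate affinity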
* = called active by the depositor. Shown are actives, neighbours in structure and some others; about 3.5% of the full set was active somewhere.

How did CC1=NN(c2ccccc2)C(=O)/C1=C/c1ccc(Cl)cc1 do in these assays?
GPR151 ag: 2; TEAD-YAP block: -2; MITF inh: 4; FBW7 act: 0

What do the screens show for `Cc1cc(NCc2ccccc2)nc(Nc2ccc(N3CCOCC3)cc2)n1`?
GPR151 ag: 0; TEAD-YAP block: 49*; MITF inh: 15; FBW7 act: 0

What do the screens show for `COc1ccc(C2C(C(C)=O)=C(O)C(=O)N2c2nc3ccccc3s2)c(OC)c1` (stereo unspecified)?
GPR151 ag: 0; TEAD-YAP block: 47*; MITF inh: 1; FBW7 act: 0

What do the screens show for `CN1C(=O)C(O)(CC(=O)c2ccc(F)cc2)c2ccccc21` (stereo unspecified)?
GPR151 ag: 4; TEAD-YAP block: 1; MITF inh: -6; FBW7 act: 0

How did CCCOc1ccc(C2C(C(=O)N3CCOCC3)=C(C)NC3=C2C(=O)CCC3)cc1OC (stereo unspecified) do in these assays?
GPR151 ag: 1; TEAD-YAP block: 6; MITF inh: 0; FBW7 act: 0

What do the screens show for `Cn1ncc2c(=O)n(CC(N)=O)cnc21`?
GPR151 ag: -2; TEAD-YAP block: 5; MITF inh: -32; FBW7 act: 0

Results for CCN(CC)c1ccc2nc3c4ccccc4c(=O)cc-3oc2c1 ?
GPR151 ag: 2; TEAD-YAP block: 34*; MITF inh: 8; FBW7 act: 0

Results for O=C(O)c1cccc(N/N=C/c2cc(Br)cs2)c1 ?
GPR151 ag: -8; TEAD-YAP block: 38*; MITF inh: 14; FBW7 act: 0

What do the screens show for `CCn1c(=N)n(CC(=O)c2ccc(C)cc2)c2ccccc21`?
GPR151 ag: -1; TEAD-YAP block: -17; MITF inh: 7; FBW7 act: 1

What do the screens show for `Oc1cccc(-c2cnn3c(NCCc4cccnc4)ccnc23)c1`?
GPR151 ag: 0; TEAD-YAP block: 89*; MITF inh: 7; FBW7 act: 0

What do the screens show for `CCC(=O)N1CCc2cc(-c3nc(NC(C)=O)sc3C)ccc21`?
GPR151 ag: 1; TEAD-YAP block: 80*; MITF inh: 7; FBW7 act: 0

How did COC(=O)c1ccc(COC(=O)CNC(=O)c2ccccc2)cc1 do in these assays?
GPR151 ag: 1; TEAD-YAP block: 6; MITF inh: 10; FBW7 act: 0

How did O=C(Nc1cc(-c2ccccc2Oc2ccccc2F)ccn1)C1CCOC1 (stereo unspecified) do in these assays?
GPR151 ag: 0; TEAD-YAP block: 37*; MITF inh: 1; FBW7 act: 0

What do the screens show for `COc1ccc(O)c(/C=N/Nc2ccccn2)c1`?
GPR151 ag: 0; TEAD-YAP block: -55; MITF inh: 73*; FBW7 act: 0

Results for CC(=O)c1ccc(NC(=O)N2CCC(NC(=O)OC(C)(C)C)CC2)cc1 ?
GPR151 ag: 2; TEAD-YAP block: 3; MITF inh: 7; FBW7 act: 0

How did O=C(NCCC1=CCCCC1)c1cccnc1SCc1ccccc1Cl do in these assays?
GPR151 ag: -1; TEAD-YAP block: -2; MITF inh: -1; FBW7 act: 0

Results for COc1cccc(/C=N/NC(=O)c2ccccc2O)c1O ?
GPR151 ag: -2; TEAD-YAP block: 77*; MITF inh: 42; FBW7 act: -1

How did CCCCCNC(=O)CSCc1ccc([N+](=O)[O-])cc1 do in these assays?
GPR151 ag: -1; TEAD-YAP block: 14; MITF inh: 13; FBW7 act: 1

What do the screens show for `c1ccc2c(c1)CCN(c1nc3ncnc(Nc4ccc(N5CCOCC5)cc4)c3[nH]1)C2`?
GPR151 ag: -2; TEAD-YAP block: 53*; MITF inh: -1; FBW7 act: 0

How did CC(c1ccc([N+](=O)[O-])cc1)c1nc(-c2ccccn2)no1 (stereo unspecified) do in these assays?
GPR151 ag: 0; TEAD-YAP block: 67*; MITF inh: 7; FBW7 act: 1

What do the screens show for `CC1SC(C)C(=O)N(CC(=O)Nc2ccc(F)cc2F)C1=O` (stereo unspecified)?
GPR151 ag: 1; TEAD-YAP block: 2; MITF inh: 0; FBW7 act: 0

How did COc1ccc(C2C=C(c3cccs3)Nc3ncnn32)c(OC)c1OC (stereo unspecified) do in these assays?
GPR151 ag: -1; TEAD-YAP block: 4; MITF inh: 7; FBW7 act: 0

What do the screens show for `c1cc(-n2cnc3c(Nc4ccc(N5CCOCC5)cc4)nc(NCCN4CCOCC4)nc32)cs1`?
GPR151 ag: 0; TEAD-YAP block: 45*; MITF inh: 3; FBW7 act: 0

How did Cc1cc(C(=O)NN=C2CCN(C)CC2)c2ccccc2n1 do in these assays?
GPR151 ag: -1; TEAD-YAP block: 51*; MITF inh: 1; FBW7 act: 0

Results for CCCCc1ccc(C(=O)On2c(-c3ccc(Br)cc3)nc3ccccc3c2=O)cc1 ?
GPR151 ag: 1; TEAD-YAP block: -4; MITF inh: -12; FBW7 act: 0

How did Cc1cc(NS(=O)(=O)c2ccc3c(c2)CCN3C(=O)C2CC2)ccc1Br do in these assays?
GPR151 ag: 0; TEAD-YAP block: 11; MITF inh: 10; FBW7 act: 1

How did CCN1/C(=C/c2ccc3ccc(C)cc3[n+]2CC)Sc2cc(C)c(C)cc21 do in these assays?
GPR151 ag: 2; TEAD-YAP block: 89*; MITF inh: 24; FBW7 act: -1

What do the screens show for `O=C(COc1cccc(-c2nc(Nc3ccc4[nH]ncc4c3)c3ccccc3n2)c1)Nc1cccnc1`?
GPR151 ag: 0; TEAD-YAP block: 37*; MITF inh: 13; FBW7 act: 0

What do the screens show for `O=C(c1cc2ccccc2o1)c1cnc2ccccn12`?
GPR151 ag: -11; TEAD-YAP block: 40*; MITF inh: 6; FBW7 act: 0

What do the screens show for `O=C(Nc1nnc(C(F)(F)F)s1)c1ccccc1[N+](=O)[O-]`?
GPR151 ag: -1; TEAD-YAP block: -33; MITF inh: 17; FBW7 act: 0

How did C=C1c2cccc(O)c2C(O)=C2C(=O)C3(O)C(O)=C(C(N)=O)C(=O)C(N(C)C)C3C(O)C12 (stereo unspecified) do in these assays?
GPR151 ag: -2; TEAD-YAP block: 17; MITF inh: 111*; FBW7 act: 0

Results for COc1ccc(/C(N)=N/OC(=O)c2ccc(I)cc2)cc1OC ?
GPR151 ag: 1; TEAD-YAP block: 6; MITF inh: 9; FBW7 act: 0

Results for C=CCOC(=O)c1ccc(NC(C)=O)cc1 ?
GPR151 ag: -2; TEAD-YAP block: -3; MITF inh: 23; FBW7 act: 0

Results for CCOc1ccc(/C=C(/C#N)C(=O)Nc2ccc(O)cc2)cc1OCC ?
GPR151 ag: 0; TEAD-YAP block: 15; MITF inh: -2; FBW7 act: 0

Results for COc1cc2c(cc1OC)CN(/C=N/c1oc(-c3ccccc3)c(-c3ccccc3)c1C#N)CC2 ?
GPR151 ag: -1; TEAD-YAP block: -2; MITF inh: 4; FBW7 act: 0

How did COc1cc2[nH]c(=S)nc(Nc3ccncc3)c2cc1OC do in these assays?
GPR151 ag: 0; TEAD-YAP block: 8; MITF inh: 0; FBW7 act: 0

From PubChem BioAssay
